Experimental data: publication PMC11062922 (Nature Chemical Biology, 2023)
Where two headings read alike, the source gives them in different places.

Experiments:
Set-up in all cases: species or system human, MV4-11 + K-562 + COLO205 + SK-N-BE2 + OVCAR-8
BMPR1B = conditions: read-out: apparent Kd, n = 1
CDK16 = conditions: read-out: apparent Kd, compound concentrations: 100 nM and 1000 nM (sheet 'Samples'), n = 1
CDKL5 = conditions: read-out: apparent Kd, n = 1
MAP2K5 = conditions: read-out: apparent Kd, n = 1
BTK = conditions: read-out: apparent Kd, compound concentrations: 100 nM and 1000 nM (sheet 'Samples'), n = 1
DDR2 = conditions: read-out: apparent Kd, compound concentrations: 100 nM and 1000 nM (sheet 'Samples'), n = 1
EPHA5 = conditions: read-out: apparent Kd, compound concentrations: 100 nM and 1000 nM (sheet 'Samples'), n = 1
EPHB1 = conditions: read-out: apparent Kd, compound concentrations: 100 nM and 1000 nM (sheet 'Samples'), n = 1
FLT4 = conditions: read-out: apparent Kd, n = 1
PRKD2 = conditions: read-out: apparent Kd, compound concentrations: 100 nM and 1000 nM (sheet 'Samples'), n = 1
JAK2 = conditions: read-out: apparent Kd, compound concentrations: 100 nM and 1000 nM (sheet 'Samples'), n = 1
AURKB = conditions: read-out: apparent Kd, n = 1
PLK4 = conditions: read-out: apparent Kd, compound concentrations: 100 nM and 1000 nM (sheet 'Samples'), n = 1
TNK2 = conditions: read-out: apparent Kd, compound concentrations: 100 nM and 1000 nM (sheet 'Samples'), n = 1
EPHB6 = conditions: read-out: apparent Kd, n = 1
CDK17 = conditions: read-out: apparent Kd; compound concentrations: 100 nM and 1000 nM (sheet 'Samples'), CATDS: 3.2303603060191699E-2; n = 1
[1] = compound concentrations:100 nM and 1000 nM (sheet 'Samples')

COc1cccc(-n2ncc3c(N/N=C/c4ccc(C(=O)NCCN(C)C)cc4)ncnc32)c1.Cl [GW784307A]
potency estimated from few doses (BMPR1B; compound concentrations: 100 nM and 1000 nM (sheet 'Samples'), CATDS: 3.8430447981996803E-2): 486 nM
potency estimated from few doses (CDK16; CATDS: 2.5546052944154699E-2): 2020 nM
potency estimated from few doses (CDKL5; compound concentrations: 100 nM and 1000 nM (sheet 'Samples'), CATDS: 0.115641908649272): 49.3 nM
potency estimated from few doses (MAP2K5; compound concentrations: 100 nM and 1000 nM (sheet 'Samples'), CATDS: 2.4851428787040001E-2): 2320 nM

Cc1ccc(O)cc1Nc1ccnc2cc(-c3ccc(CN4CCCCC4)o3)ccc12 [GW557777X]
potency estimated from few doses (BMPR1B; compound concentrations: 100 nM and 1000 nM (sheet 'Samples'), CATDS: 2.1920480328631101E-2): 73.2 nM
potency estimated from few doses (BTK; CATDS: 1.36078174892899E-2): 960 nM
potency estimated from few doses (DDR2; CATDS: 1.39203861332134E-2): 800 nM
potency estimated from few doses (EPHA5; CATDS: 3.4723791615605203E-2): 15.6 nM
potency estimated from few doses (EPHB1; CATDS: 9.2243435191231293E-2): 1.47 nM
potency estimated from few doses (FLT4; compound concentrations: 100 nM and 1000 nM (sheet 'Samples'), CATDS: 1.3507307153085599E-2): 1020 nM
potency estimated from few doses (PRKD2; CATDS: 2.1213632342937001E-2): 83.5 nM

CNC1=NC(=O)/C(=C/c2ccc3ncccc3c2)S1 [RO4595949-000]
potency estimated from few doses (CDKL5; compound concentrations: 100 nM and 1000 nM (sheet 'Samples'), CATDS: 4.9375621350065603E-2): 2150 nM
potency estimated from few doses (JAK2; CATDS: 6.3201453255696996E-2): 790 nM
potency estimated from few doses (PRKD2; CATDS: 5.1323444817528999E-2): 1770 nM

NC(=O)c1cccc(Nc2nccc(Nc3cccc4[nH]ncc34)n2)c1 [GW782612X]
potency estimated from few doses (DDR2; CATDS: 3.15347900030735E-2): 2580 nM

CS(=O)(=O)Cc1ccc(Nc2nccc(-c3c(-c4cccc(NC(=O)C5CCCCC5)c4)nn4ncccc34)n2)cc1 [GSK350559A]
potency estimated from few doses (FLT4; [1]): 995 nM

COc1ccccc1CNC1=NC(=O)/C(=C/c2ccc3ncccc3c2)S1 [RO4503315-000]
potency estimated from few doses (JAK2; CATDS: 8.0204348967342395E-2): 755 nM

CNC(=O)c1ccccc1Nc1nc(Nc2cccc(CS(C)(=O)=O)c2)ncc1C.O=CO [GSK1520489A]
potency estimated from few doses (AURKB; compound concentrations: 100 nM and 1000 nM (sheet 'Samples'), CATDS: 5.1121534714452903E-2): 22.6 nM
potency estimated from few doses (BMPR1B; compound concentrations: 100 nM and 1000 nM (sheet 'Samples'), CATDS: 1.50633752553141E-2): 288 nM
potency estimated from few doses (BTK; CATDS: 3.3529613297139299E-2): 46.5 nM
potency estimated from few doses (DDR2; CATDS: 1.3086276372357399E-2): 443 nM
potency estimated from few doses (FLT4; compound concentrations: 100 nM and 1000 nM (sheet 'Samples'), CATDS: 2.0677135389333402E-2): 127 nM
potency estimated from few doses (JAK2; CATDS: 1.0777709602795499E-2): 917 nM
potency estimated from few doses (PLK4; CATDS: 5.6526690593712202E-2): 19.3 nM

Cn1cc(-c2ccc3c(c2)CCN3C(=O)Cc2cccc(Cl)c2)c2c(N)ncnc21 [GSK2606590A]
potency estimated from few doses (AURKB; compound concentrations: 100 nM and 1000 nM (sheet 'Samples'), CATDS: 0.34532909823612901): 968 nM

CN1CCN(Cc2ccc(NC(=O)Nc3ccc(N(C)c4ccnc(Nc5ccc(CS(C)(=O)=O)cc5)n4)cc3)cc2)CC1.Cl [GW827654A]
potency estimated from few doses (AURKB; compound concentrations: 100 nM and 1000 nM (sheet 'Samples'), CATDS: 4.55704320916199E-2): 700 nM
potency estimated from few doses (DDR2; CATDS: 5.9738771402131699E-2): 348 nM
potency estimated from few doses (FLT4; compound concentrations: 100 nM and 1000 nM (sheet 'Samples'), CATDS: 0.106760971330705): 109 nM
potency estimated from few doses (TNK2; CATDS: 6.4241949787580299E-2): 295 nM

CN1CCN(Cc2ccc(-c3ccc4c(Nc5ccc(Oc6ccccn6)cc5)ccnc4c3)o2)CC1 [GW567140X]
potency estimated from few doses (MAP2K5; compound concentrations: 100 nM and 1000 nM (sheet 'Samples'), CATDS: 0.16913978514831801): 58.2 nM
potency estimated from few doses (TNK2; CATDS: 4.3541420759690502E-2): 720 nM

Cn1cc(-c2cnc(N)c3c(-c4ccc5c(c4)CCN5C(=O)Cc4ccccc4)csc23)cn1 [GSK2593074A]
potency estimated from few doses (AURKB; [1]): 692 nM
potency estimated from few doses (EPHB6; [1]): 151 nM
potency estimated from few doses (MAP2K5; [1]): 979 nM

N#Cc1cnc2cc(-c3cnc(CNCCN4CCOCC4)s3)ccc2c1Nc1ccc(Oc2ccccc2)cc1 [GW664114X]
potency estimated from few doses (MAP2K5; compound concentrations: 100 nM and 1000 nM (sheet 'Samples'), CATDS: 9.4704147517168505E-2): 230 nM

CN(C)Cc1ccc(-c2ccc3c(Nc4ccc(Oc5ccccn5)cc4)ccnc3c2)o1 [GW567148X]
potency estimated from few doses (AURKB; compound concentrations: 100 nM and 1000 nM (sheet 'Samples'), CATDS: 1.8860841823088701E-2): 1200 nM
potency estimated from few doses (EPHA5; CATDS: 2.06539246385424E-2): 902 nM
potency estimated from few doses (EPHB1; CATDS: 2.01059548951249E-2): 977 nM
potency estimated from few doses (EPHB6; compound concentrations: 100 nM and 1000 nM (sheet 'Samples'), CATDS: 1.6574994682998501E-2): 1960 nM
potency estimated from few doses (JAK2; CATDS: 5.6320908598955097E-2): 121 nM
potency estimated from few doses (MAP2K5; compound concentrations: 100 nM and 1000 nM (sheet 'Samples'), CATDS: 0.100463270176777): 51.4 nM
potency estimated from few doses (PLK4; CATDS: 1.8058867791982399E-2): 1390 nM
potency estimated from few doses (TNK2; CATDS: 2.9353794658715598E-2): 386 nM

c1ccc(Oc2ccc(Nc3ccnc4cc(-c5ccc(CN6CCCCC6)o5)ccc34)cc2)nc1 [GW567143X]
potency estimated from few doses (AURKB; compound concentrations: 100 nM and 1000 nM (sheet 'Samples'), CATDS: 3.8957530355760599E-2): 1180 nM
potency estimated from few doses (EPHB6; compound concentrations: 100 nM and 1000 nM (sheet 'Samples'), CATDS: 3.4972740863409998E-2): 1830 nM
potency estimated from few doses (MAP2K5; compound concentrations: 100 nM and 1000 nM (sheet 'Samples'), CATDS: 0.10658346724576): 108 nM
potency estimated from few doses (TNK2; CATDS: 3.98580587888741E-2): 1080 nM

CC(=O)c1c(-c2ccncc2)[nH]c(-c2ccncc2)c1C [GW493036X]
potency estimated from few doses (CDKL5; [1]): 1670 nM

Nc1ncc(-c2cn[nH]c2)c2scc(-c3ccc4c(c3)CCN4C(=O)Cc3ccccc3)c12 [GSK2593067A]
potency estimated from few doses (AURKB; compound concentrations: 100 nM and 1000 nM (sheet 'Samples'), CATDS: 6.5904790346866707E-2): 1230 nM
potency estimated from few doses (EPHB6; compound concentrations: 100 nM and 1000 nM (sheet 'Samples'), CATDS: 9.2316879629761303E-2): 522 nM

CC(=O)N1CCN(c2ccc(Nc3nccc(-c4sc(C(C)C)nc4-c4cccc(NS(=O)(=O)c5ccccc5)c4)n3)cn2)CC1 [GSK1645872A]
potency estimated from few doses (BMPR1B; compound concentrations: 100 nM and 1000 nM (sheet 'Samples'), CATDS: 3.2416583266463302E-2): 615 nM
potency estimated from few doses (CDK16; CATDS: 3.8372919727344801E-2): 431 nM
potency estimated from few doses (CDK17): 620 nM
potency estimated from few doses (CDKL5; compound concentrations: 100 nM and 1000 nM (sheet 'Samples'), CATDS: 2.2966868813045101E-2): 1680 nM
potency estimated from few doses (EPHB6; compound concentrations: 100 nM and 1000 nM (sheet 'Samples'), CATDS: 2.50190585057842E-2): 1230 nM
potency estimated from few doses (FLT4; compound concentrations: 100 nM and 1000 nM (sheet 'Samples'), CATDS: 2.4036705391895501E-2): 1410 nM
potency estimated from few doses (PLK4; CATDS: 4.4195990908193997E-2): 331 nM
potency estimated from few doses (PRKD2; CATDS: 6.4833229163543699E-2): 179 nM

COc1cccc(-c2c[nH]c3c(N/N=C/c4ccncc4)ncnc23)c1 [GW814408X]
potency estimated from few doses (BMPR1B; [1]): 612 nM
potency estimated from few doses (CDKL5; [1]): 1300 nM

CN1CCN(Cc2cccc(-c3ccc4c(Nc5ccc(Oc6ccccc6)cc5)ccnc4c3)c2)CC1 [GW578342X]
potency estimated from few doses (MAP2K5; compound concentrations: 100 nM and 1000 nM (sheet 'Samples'), CATDS: 0.10104411833730501): 640 nM
